# Measured potencies and affinities stand elsewhere. Activity calls are given as the source filed them.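 The calls were made as follows: active = in all runs, an absorbance decrease of 25% or more of the average positive control decrease; inconclusive = runs conflict, with both active and inactive results; inactive = all runs inactive, opposite-direction effects included.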
# Biological target: Protein disulfide-isomerase A6 (Homo sapiens) (UniProt Q15084)
# Assay: inhibitors of ERp5-mediated insulin aggregation, dose response, biochemical, turbidity, absorbance 650 nm, cherry-picked samples (AID 720566);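 also: negative values mean less insulin aggregation so ERp5 inhibition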
# Conditions: Recombinant ERp5 insulin aggregation; series mostly up to 35 µM
# Chain of Protein disulfide-isomerase A6 (Homo sapiens) (Q15084 whole entry, looked up): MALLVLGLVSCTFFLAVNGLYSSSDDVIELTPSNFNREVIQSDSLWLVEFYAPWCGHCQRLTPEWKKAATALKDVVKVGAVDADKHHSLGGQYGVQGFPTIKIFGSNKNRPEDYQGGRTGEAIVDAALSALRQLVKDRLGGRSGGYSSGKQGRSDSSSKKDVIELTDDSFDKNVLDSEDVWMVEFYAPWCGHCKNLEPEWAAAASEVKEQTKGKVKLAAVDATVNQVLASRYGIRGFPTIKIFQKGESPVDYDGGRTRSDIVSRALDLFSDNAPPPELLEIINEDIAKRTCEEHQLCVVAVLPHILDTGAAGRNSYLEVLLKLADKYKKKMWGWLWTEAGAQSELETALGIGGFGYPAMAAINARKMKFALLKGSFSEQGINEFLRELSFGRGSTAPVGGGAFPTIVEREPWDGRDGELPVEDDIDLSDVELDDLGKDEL
row,Compound,outcome
1,COc1ccc(Cc2nnc(SCC(=O)NC3(C#N)CCCCC3)n2N)cc1,inactive
2,O=C(CCN1C(=O)/C(=C\c2ccccc2)SC1=S)NCCCN1CCOCC1,inactive
3,C[C@@H]1CN([C@H](C)CO)C(=O)c2cc(-c3cccc(C#N)c3)cnc2O[C@H]1CN(C)Cc1cncnc1,inactive
4,C[C@@H]1CN([C@@H](C)CO)C(=O)c2cc(-c3cccc(C#N)c3)cnc2O[C@H]1CN(C)Cc1cncnc1,inactive
5,COCC#Cc1cnc2c(c1)C(=O)N([C@@H](C)CO)C[C@H](C)[C@@H](CN(C)C(=O)NC1CCCC1)O2,inactive
6,C[C@@H]1CN([C@H](C)CO)C(=O)Cc2cc(NS(=O)(=O)c3ccc(F)cc3)ccc2O[C@@H]1CN(C)S(=O)(=O)c1cn(C)cn1,inactive
7,CCCNC(=O)C[C@@H]1C[C@H]2c3cc(NC(=O)CC4CC4)ccc3O[C@H]2[C@H](CO)O1,inactive
8,C[C@@H]1CN([C@H](C)CO)C(=O)c2cc(NC(=O)Nc3cccc4ccccc34)ccc2O[C@@H]1CN(C)C(=O)Nc1cccc2ccccc12,inactive
9,COc1ccc(NC(=O)N(C)C[C@@H]2Oc3ccc(NC(=O)Nc4ccc(F)cc4)cc3CC(=O)N([C@@H](C)CO)C[C@@H]2C)cc1,inactive
10,C[C@@H]1CCCCO[C@@H](CN(C)Cc2ccc(C(=O)Nc3ccccc3N)cc2)[C@@H](C)CN([C@H](C)CO)C(=O)c2cc(NS(=O)(=O)c3cccs3)ccc2O1,inactive
11,CN(C)C(=O)C[C@@H]1C[C@@H]2c3cc(NS(C)(=O)=O)ccc3O[C@@H]2[C@H](CO)O1,inactive
12,C[C@H]1CN([C@@H](C)CO)C(=O)Cc2cc(NC(=O)Nc3cccc4ccccc34)ccc2O[C@H]1CN(C)C(=O)Nc1cccc2ccccc12,inactive
13,O=C(C[C@H]1C[C@@H]2c3cc(NC(=O)NC4CCCC4)ccc3O[C@@H]2[C@@H](CO)O1)NCc1ccc(Cl)cc1,inactive
14,Cn1c(COc2ccccc2)nnc1SCC(=O)Nc1nnc(C2CC2)s1,inactive
15,CCCNC(=O)[C@H]1[C@H](CO)[C@H]2Cn3c(ccc(/C=C/c4ccccc4)c3=O)[C@@H]1N2C(C)=O,inactive
16,CCN1[C@@H]2c3ccc(-c4ccccc4)c(=O)n3C[C@@H]2[C@@H](CO)[C@@H]1C(=O)NCC(F)(F)F,inactive
17,COc1ccc2c3c([nH]c2c1)[C@H](CO)N(C(=O)C1CCOCC1)CC31CCN(Cc2nccs2)CC1,inactive

row,Compound,outcome
1,C[C@H](CO)N1C[C@H](C)[C@H](CN(C)Cc2ccc(C(F)(F)F)cc2)Oc2ccc(NC(=O)Nc3cccc4ccccc34)cc2CC1=O,inactive
2,CC(C)NC(=O)N(C)C[C@@H]1Oc2ncc(-c3cc4ccccc4o3)cc2C(=O)N([C@H](C)CO)C[C@@H]1C,inactive
3,C[C@@H]1CN([C@@H](C)CO)C(=O)Cc2cc(NS(=O)(=O)c3cccs3)ccc2O[C@H]1CN(C)C(=O)Nc1ccc(C(F)(F)F)cc1,inactive
4,Cc1ccc(S(=O)(=O)C=CS(=O)(=O)c2ccc(C)cc2)cc1,inactive
5,C[C@H](CO)N1C[C@H](C)[C@H](CN(C)Cc2cccc(F)c2)Oc2ncc(Br)cc2C1=O,inactive
6,Cc1cc(C(=O)Nc2cccc3c2O[C@@H](CN(C)S(=O)(=O)c2ccc(Cl)cc2)[C@@H](C)CN([C@@H](C)CO)C3=O)n(C)n1,inactive
7,C[C@H](CO)N1C[C@H](C)[C@H](CN(C)C(=O)CCC(F)(F)F)OCCCC[C@H](C)Oc2ccc(NS(=O)(=O)c3ccc(Cl)cc3)cc2C1=O,inactive
8,CO[C@H]1CN(C)C(=O)c2cc(NC(=O)CC(F)(F)F)ccc2OC[C@H](C)N(C(=O)C2CC2)C[C@@H]1C,inactive
9,COCC(=O)N(C)C[C@H]1Oc2cc(C#CC(C)(C)O)ccc2S(=O)(=O)N([C@@H](C)CO)C[C@H]1C,inactive
10,C[C@@H]1CN([C@H](C)CO)C(=O)Cc2cc(NC(=O)c3ccncc3)ccc2O[C@H]1CN(C)S(=O)(=O)c1cn(C)cn1,inactive
11,O=C(NC1CCCC1)[C@@H]1[C@@H](CO)[C@@H]2Cn3c(ccc(-c4cccnc4)c3=O)[C@H]1N2CC1CC1,inactive
12,COc1ccccc1NS(=O)(=O)c1ccc(C(=O)N2CCN(c3ccccn3)CC2)cc1,inactive
13,C[C@@H]1CN([C@H](C)CO)C(=O)c2cccc(NC(=O)Nc3ccc4c(c3)OCO4)c2O[C@H]1CN(C)Cc1ccc(Oc2ccccc2)cc1,inactive
14,COc1ccc(S(=O)(=O)N(C)C[C@@H]2Oc3ccc(NC(=O)c4ccncc4)cc3C(=O)N([C@H](C)CO)C[C@@H]2C)cc1,inactive
15,O=C(CN1C(=O)NC2(CCCC2)C1=O)Nc1cc(C(F)(F)F)ccc1N1CCCCC1,inactive
16,COc1ccc2c3c([nH]c2c1)[C@H](CO)N(C(=O)NC(C)C)CC31CN(C(=O)C2CCCC2)C1,inactive
